For ten compounds, growth inhibition results are on record in PubChem BioAssay (NCI).

The panel holds about 79,000 compounds, 15% with a hit somewhere; the sample as a whole holds those more often. Values without a mark were called inactive. Calls of active or inactive are those of the source. Rule as the data show it: active = growth inhibition above about 70%; inactive = the rest.

A short description of test [1]: NCI Yeast Anticancer Drug Screen. Data for the rad50 strain (AID 155).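 Also: 0% = growth of vehicle-only cultures of the same strain.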 As to conditions: S. cerevisiae rad50 strain growth inhibition, active compounds read high. An outline of the steps:
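Cells are treated with compound, grown, and their growth is then scored against vehicle-only cultures of the same repair-deficient yeast strain.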

Test [2] can be described thus: NCI Yeast Anticancer Drug Screen. Data for the mec2-1 strain (AID 157). As to conditions: S. cerevisiae mec2-1 strain, active compounds read high. An outline of the steps:
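Using mec2-1 yeast: add compound, measure growth, express inhibition versus vehicle-treated cultures.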

A short description of test [3]: NCI Yeast Anticancer Drug Screen. Data for the sgs1 mgt1 strain (AID 161).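 Also: 0% = growth of cultures given vehicle only.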 Conditions: S. cerevisiae sgs1 mgt1 strain, active compounds read high. The gist of the method: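 Yeast cells carrying a defined DNA-repair defect were exposed to test compounds. Growth inhibition was measured relative to vehicle-treated controls.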
Test [4] is described as follows: NCI Yeast Anticancer Drug Screen. Data for the cln2 rad14 strain (AID 165).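 Also: 0% = growth equal to vehicle treated cultures.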 As to conditions: S. cerevisiae cln2 rad14 strain, active compounds read high. The gist of the method: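 Yeast strain cln2 rad14, bearing defects in cell cycle control and DNA repair, serves as the test system; values reflect growth inhibition compared with vehicle.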
The nature of test [5]: NCI Yeast Anticancer Drug Screen. Data for the bub3 strain (AID 167). Conditions: S. cerevisiae bub3 mutant strain, active compounds read high. The gist of the method: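 Part of a panel of yeast mutants defective in DNA damage repair or cell cycle regulation. Each strain is grown with compound, and inhibition is calculated relative to solvent-treated cultures.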
Test [6] can be described thus: NCI Yeast Anticancer Drug Screen. Data for the mlh1 rad18 strain (AID 175). As to conditions: S. cerevisiae mlh1 rad18 strain growth inhibition, active compounds read high. The gist of the method: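 Steps: expose repair-defective yeast to compound; measure growth; express inhibition against vehicle-treated controls.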
[7] abbreviates: at 5.0 µM (retest, dose inferred, filed as 0.5).
[8] abbreviates: at 50.0 µM (retest, dose inferred, filed as 5.0).

Take `CCC1CCC(CC)C1O` (stereo not given): the growth inhibition in test [1] (setting [7]) is 1%; in test [1] (setting [8]), 6%; in test [1] (at 50.0 µM) it was 34.9%; in test [2] (setting [7]), 0%; in test [2] (setting [8]), -3%; in test [2] (at 50.0 µM), 22.9%. The growth inhibition is 2% in test [3] (setting [7]); 0% in test [3] (setting [8]); 26.8% in test [3] (at 50.0 µM); 1% in test [4] (setting [7]); 4% in test [4] (setting [8]); 29.8% in test [4] (at 50.0 µM). Besides, the growth inhibition in test [5] (setting [7]) was 1%; in test [5] (setting [8]), 2%; in test [5] (at 50.0 µM), 78.7% (active); in test [6] (setting [7]), -2%; in test [6] (setting [8]) it was 2%; in test [6] (at 50.0 µM), 28.5%.

In the case of `O=S(=O)(Nc1ccccc1)c1ccccc1C(O)(c1ccccc1)c1ccccc1`, the growth inhibition was 6% in test [1] (setting [7]); 71% (active) in test [1] (setting [8]); 93.6% (active) in test [1] (at 50.0 µM); -15% in test [2] (setting [7]); 94% (active) in test [2] (setting [8]); 73.1% (active) in test [2] (at 50.0 µM). Also, the growth inhibition in test [3] (setting [7]) was -179%; in test [3] (setting [8]), 48%; in test [3] (at 50.0 µM), 92.1% (active); in test [4] (setting [7]) it was -2%; in test [4] (setting [8]), 82% (active); in test [4] (at 50.0 µM), 85.2% (active). In addition, the growth inhibition in test [5] (setting [7]) was 15%; in test [5] (setting [8]), 96% (active); in test [5] (at 50.0 µM), 81.2% (active); in test [6] (setting [7]), -21%; in test [6] (setting [8]) it was 92% (active); in test [6] (at 50.0 µM), 95.5% (active).

As for `O=[N+]([O-])c1ccc(C2=Nn3cnnc3SC2)o1`, the growth inhibition in test [1] (setting [7]) is 2%; in test [1] (setting [8]), 36%; in test [1] (at 50.0 µM), 81.7% (active); in test [2] (setting [7]), 5%; in test [2] (setting [8]) it was 35%; in test [2] (at 50.0 µM), 20.9%. The growth inhibition in test [3] (setting [7]) is 27%; in test [3] (setting [8]), 73% (active); in test [3] (at 50.0 µM), 80.8% (active); in test [4] (setting [7]), 1%; in test [4] (setting [8]) it was 29%; in test [4] (at 50.0 µM), 78.5% (active). Besides, the growth inhibition in test [5] (setting [7]) is 4%; in test [5] (setting [8]), 75% (active); in test [5] (at 50.0 µM) it was 59.3%; in test [6] (setting [7]) it was 18%; in test [6] (setting [8]), 84% (active); in test [6] (at 50.0 µM), 86.7% (active).

In the case of `C=C1C(=O)OC2CC3(C)CC(O)C(O)C(=C)C3CC12` (stereo not given), the growth inhibition in test [1] (setting [7]) was 0%; in test [1] (setting [8]) it was 6%; in test [1] (at 50.0 µM) it was 91.2% (active); in test [2] (setting [7]) it was 1%; in test [2] (setting [8]), 6%; in test [2] (at 50.0 µM), 94.7% (active). Besides, the growth inhibition in test [3] (setting [7]) is -1%; in test [3] (setting [8]), 14%; in test [3] (at 50.0 µM), 93.1% (active); in test [4] (setting [7]) it was -2%; in test [4] (setting [8]) it was 5%; in test [4] (at 50.0 µM), 91.5% (active). Besides, the growth inhibition in test [5] (setting [7]) is 0%; in test [5] (setting [8]) it was 8%; in test [5] (at 50.0 µM), 93% (active); in test [6] (setting [7]) it was 1%; in test [6] (setting [8]) it was 9%; in test [6] (at 50.0 µM), 92.2% (active).

In the case of `Clc1nc(Cl)c(Cl)c(-c2ccccc2)n1`, the growth inhibition is 35% in test [1] (setting [7]); 75% (active) in test [1] (setting [8]); 90.3% (active) in test [1] (at 50.0 µM); 29% in test [2] (setting [7]); 70% (active) in test [2] (setting [8]); 92.7% (active) in test [2] (at 50.0 µM). The growth inhibition was 18% in test [3] (setting [7]); 77% (active) in test [3] (setting [8]); 89% (active) in test [3] (at 50.0 µM); 17% in test [4] (setting [7]); 73% (active) in test [4] (setting [8]); 84.8% (active) in test [4] (at 50.0 µM). Also, the growth inhibition was 12% in test [5] (setting [7]); 86% (active) in test [5] (setting [8]); 85% (active) in test [5] (at 50.0 µM); 55% in test [6] (setting [7]); 77% (active) in test [6] (setting [8]); 87.3% (active) in test [6] (at 50.0 µM).

As to `Nc1ccc(C(=O)N/C(=C\c2ccc3c(c2)OCO3)c2nc3ccccc3s2)cc1`, the growth inhibition in test [1] (setting [7]) was 23%; in test [1] (setting [8]), 99% (active); in test [1] (at 50.0 µM) it was 97.2% (active); in test [2] (setting [7]), -2%; in test [2] (setting [8]), 99% (active); in test [2] (at 50.0 µM), 98.5% (active). Besides, the growth inhibition was 54% in test [3] (setting [7]); 99% (active) in test [3] (setting [8]); 98.2% (active) in test [3] (at 50.0 µM); 15% in test [4] (setting [7]); 98% (active) in test [4] (setting [8]); 96.3% (active) in test [4] (at 50.0 µM). Moreover, the growth inhibition in test [5] (setting [7]) is 32%; in test [5] (setting [8]) it was 98% (active); in test [5] (at 50.0 µM), 97.4% (active); in test [6] (setting [7]) it was 30%; in test [6] (setting [8]), 98% (active); in test [6] (at 50.0 µM), 98.4% (active).

As to `COc1cc(/C=N/NC(=S)Nc2ccccc2)ccc1O`, the growth inhibition was -20% in test [1] (setting [7]); 13% in test [1] (setting [8]); 20.8% in test [1] (at 50.0 µM); -10% in test [2] (setting [7]); 34% in test [2] (setting [8]); 27.4% in test [2] (at 50.0 µM). The growth inhibition in test [3] (setting [7]) is -7%; in test [3] (setting [8]), 82% (active); in test [3] (at 50.0 µM), 66.7%; in test [4] (setting [7]), -31%; in test [4] (setting [8]) it was 9%; in test [4] (at 50.0 µM) it was -23.4%. Further, the growth inhibition in test [5] (setting [7]) was -11%; in test [5] (setting [8]), 60%; in test [5] (at 50.0 µM) it was 77.7% (active); in test [6] (setting [7]), -16%; in test [6] (setting [8]) it was 49%; in test [6] (at 50.0 µM), 30.1%.

Take `COc1cc2c[n+](C)c3c4cc(OC)c(OCc5ccccc5)cc4c(OCc4ccccc4)cc3c2cc1OC`: the growth inhibition in test [1] (setting [7]) was 33%; in test [1] (setting [8]), 96% (active); in test [1] (at 50.0 µM) it was 59.4%; in test [2] (setting [7]) it was 14%; in test [2] (setting [8]), 93% (active); in test [2] (at 50.0 µM) it was 53.7%. Besides, the growth inhibition in test [3] (setting [7]) is 0%; in test [3] (setting [8]) it was 94% (active); in test [3] (at 50.0 µM), 51.1%; in test [4] (setting [7]) it was 5%; in test [4] (setting [8]), 91% (active); in test [4] (at 50.0 µM), 96.6% (active). Besides, the growth inhibition is 16% in test [5] (setting [7]); 95% (active) in test [5] (setting [8]); 93.5% (active) in test [5] (at 50.0 µM); 18% in test [6] (setting [7]); 95% (active) in test [6] (setting [8]); 65.8% in test [6] (at 50.0 µM).

Take `CC(=O)Oc1c2c(c(C)c3ccccc13)C(=O)c1cccnc1C2=O`: the growth inhibition in test [1] (setting [7]) was 6%; in test [1] (setting [8]), 4%; in test [1] (at 50.0 µM), 98.4% (active); in test [2] (setting [7]), 6%; in test [2] (setting [8]), 5%; in test [2] (at 50.0 µM) it was 98.8% (active). In addition, the growth inhibition was 5% in test [3] (setting [7]); 6% in test [3] (setting [8]); 98.7% (active) in test [3] (at 50.0 µM); 10% in test [4] (setting [7]); 0% in test [4] (setting [8]); 97.8% (active) in test [4] (at 50.0 µM). Besides, the growth inhibition is 4% in test [5] (setting [7]); -1% in test [5] (setting [8]); 98.2% (active) in test [5] (at 50.0 µM); 3% in test [6] (setting [7]); 2% in test [6] (setting [8]); 98.6% (active) in test [6] (at 50.0 µM).

With `CCC(COS(=O)(=O)c1ccc(C)cc1)(COS(=O)(=O)c1ccc(C)cc1)COS(=O)(=O)c1ccc(C)cc1`, the growth inhibition is 3% in test [1] (setting [7]); 0% in test [1] (setting [8]); 13.7% in test [1] (at 50.0 µM); -3% in test [2] (setting [7]); 0% in test [2] (setting [8]); 4.35% in test [2] (at 50.0 µM). Moreover, the growth inhibition in test [3] (setting [7]) is -17%; in test [3] (setting [8]) it was -38%; in test [3] (at 50.0 µM), 42%; in test [4] (setting [7]), 3%; in test [4] (setting [8]), 14%; in test [4] (at 50.0 µM), 57.9%. The growth inhibition in test [5] (setting [7]) was 3%; in test [5] (setting [8]), 10%; in test [5] (at 50.0 µM), 21.6%; in test [6] (setting [7]), -35%; in test [6] (setting [8]), -40%; in test [6] (at 50.0 µM) it was 25.8%.
